Sampled rows, rich in hits. Any-hit rate of the full collection: about 12%.
USP28 block – inhibitors of human USP28 deubiquitinase; purified USP28, Ub-rhodamine cleavage fluorescence, 30 min; AID 1645857, 2021; 47,000 tested, 3% active; inhibition, % at 25 µM
USP17 block – inhibitors of human USP17 deubiquitinase; AID 1645855, 2021; 47,000 tested, 6.5% active; inhibition, % at 50 µM; purified USP17, Ub-rhodamine cleavage fluorescence, 3 h; Ubiquitin carboxyl-terminal hydrolase 17-like protein 5 (Homo sapiens), A8MUK1
Target sequence (A8MUK1 whole entry, looked up): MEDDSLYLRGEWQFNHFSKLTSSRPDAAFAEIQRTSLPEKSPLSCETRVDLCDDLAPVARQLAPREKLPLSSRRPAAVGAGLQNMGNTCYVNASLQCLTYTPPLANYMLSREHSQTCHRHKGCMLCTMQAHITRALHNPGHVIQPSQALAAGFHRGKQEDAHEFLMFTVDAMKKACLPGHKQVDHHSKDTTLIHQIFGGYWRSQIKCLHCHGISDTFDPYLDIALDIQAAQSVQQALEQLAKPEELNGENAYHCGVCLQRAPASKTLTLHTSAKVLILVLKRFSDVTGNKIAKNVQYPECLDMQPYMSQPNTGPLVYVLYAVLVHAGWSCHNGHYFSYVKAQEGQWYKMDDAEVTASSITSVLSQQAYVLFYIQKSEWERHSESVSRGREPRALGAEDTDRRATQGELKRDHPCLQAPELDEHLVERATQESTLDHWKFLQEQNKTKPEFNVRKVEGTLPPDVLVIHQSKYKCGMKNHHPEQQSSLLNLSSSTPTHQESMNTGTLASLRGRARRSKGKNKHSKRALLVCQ
OTUD3 inh – inhibitors of human OTUD3 deubiquitinase; OTU domain-containing protein 3 (Homo sapiens), Q5T2D3; purified OTUD3, Ub-rhodamine fluorescence, 2 h; 47,000 tested, 0.7% active; inhibition, % at 25 µM
USP30 inh – inhibitors of human USP30 deubiquitinase | Ubiquitin carboxyl-terminal hydrolase 30 (Homo sapiens), Q70CQ3 | purified USP30, Ub-rhodamine cleavage fluorescence | inhibition, % at 25 µM | 47,000 tested, 5.3% active
Starred values were filed as active, the others as inactive. Cut-off read from the data, not from the text of the source: active = inhibition above about 30%; inactive = the rest.

What do the screens show for `COc1ccc(-c2nonc2NC(=O)Cc2ccccc2)cc1`?
USP28 block: -26; USP17 block: 11; OTUD3 inh: 4; USP30 inh: 19

Results for CCOc1ncccc1C(=O)NC1CCCc2ccccc21 (centres undefined) ?
USP28 block: 26; USP17 block: 15; OTUD3 inh: 15; USP30 inh: 32*

How did CCc1cc(C(F)(F)F)n2nc(C3CCN(C(=O)c4ccccc4F)C3)cc2n1 (centres undefined) do in these assays?
USP28 block: 0; USP17 block: -8; OTUD3 inh: -2; USP30 inh: 0

How did CCN1CCOCC2(CCCN(C(=O)c3ccn(C)n3)C2)C1 (centres undefined) do in these assays?
USP28 block: 1; USP17 block: -9; OTUD3 inh: 10; USP30 inh: 2

How did O=c1c2cnc(N3CCCC3)nc2ccn1-c1ccc([N+](=O)[O-])cc1 do in these assays?
USP28 block: 0; USP17 block: 8; OTUD3 inh: -1; USP30 inh: 10

Results for O=C(NC1CCCC1)c1cccc(NC(=O)c2nsc3ccccc23)c1 ?
USP17 block: 31*; OTUD3 inh: -1

What do the screens show for `CCCC(=O)Nc1nc2ccc(CCC(=O)Nc3cccc(OC)c3)cc2s1`?
USP28 block: 6; USP17 block: 2; OTUD3 inh: -1; USP30 inh: 18

How did CCOC(=O)c1ccc(NC(=O)Cn2c(=O)n(CC(=O)NCCc3ccc(OC)c(OC)c3)c(=O)c3sccc32)cc1 do in these assays?
USP28 block: 21; USP17 block: 25; OTUD3 inh: 21; USP30 inh: 66*

How did CCC(C)N1CNc2c(c(=O)[nH]c(=O)n2Cc2ccco2)C1 (centres undefined) do in these assays?
USP28 block: -4; OTUD3 inh: 13; USP30 inh: 39*

How did Cc1cc(C(=O)COc2ncnc3sccc23)c(C)n1-c1ccc2c(c1)OCO2 do in these assays?
USP17 block: 57*; OTUD3 inh: -2

Results for O=C(NCC1CCCO1)N1CCCn2nc(-c3cccnc3)cc2C1 (centres undefined) ?
USP28 block: 5; USP17 block: 7; OTUD3 inh: 15; USP30 inh: 1

Results for COc1cccc(CNC(=O)c2sc(-c3ccc(OC)c(OC)c3)nc2C)c1 ?
USP28 block: 12; USP17 block: 45*; OTUD3 inh: 16; USP30 inh: 13

What do the screens show for `Cn1c(CCc2ccccc2NS(=O)(=O)c2ccccc2)nc2ccccc21`?
USP17 block: 29; OTUD3 inh: -5

How did N#Cc1cnn2ccc(-c3ccc4c(c3)CCC4)nc12 do in these assays?
USP17 block: 34*; OTUD3 inh: -1

Results for COc1ccc(C(=O)Nc2cnc(N3CCCCCC3)nc2)cc1 ?
USP28 block: 44*; USP17 block: -2; OTUD3 inh: 0; USP30 inh: -9

Results for O=C(Nc1ccc(Cl)cc1)c1cccc(-n2cnnc2)n1 ?
USP28 block: 17; USP17 block: 14; OTUD3 inh: 13; USP30 inh: 27

What do the screens show for `O=C1COC2(CCN(c3ncc(F)cn3)CC2)CN1Cc1ccccc1`?
USP28 block: -32; USP17 block: -51; OTUD3 inh: -20; USP30 inh: -79

How did Cc1ccoc1C(=O)N1C[C@H](OCc2cccnc2)[C@H]2OCCC[C@H]21 do in these assays?
USP28 block: -9; USP17 block: -38; OTUD3 inh: -1; USP30 inh: -11

How did O=C(c1ccc(Cl)cc1)c1c[nH]cc1-c1c(F)cccc1Cl do in these assays?
USP28 block: 19; USP17 block: 32*; OTUD3 inh: 6; USP30 inh: 54*

Results for Cc1ccc(S(=O)(=O)c2nnn3c2nc(NCc2ccc(F)cc2)c2ccccc23)cc1C ?
USP28 block: 10; USP17 block: 12; OTUD3 inh: 9; USP30 inh: 22

How did COc1ccc(S(=O)(=O)N(CC(=O)Nc2cccnc2)c2ccc(F)cc2)cc1OC do in these assays?
USP28 block: 14; USP17 block: 6; OTUD3 inh: 6; USP30 inh: 11

What do the screens show for `O=C(c1ccc(F)cc1)N1CCN(c2cc(-c3cccnc3)[nH]n2)CC1`?
USP28 block: -9; USP17 block: -13; OTUD3 inh: 1; USP30 inh: -3

How did CCC(C)[C@H](NC(=O)N1CCn2c1nc1ccccc12)C(=O)NCCC1=CCCCC1 (some centres undefined) do in these assays?
USP28 block: -16; USP17 block: 36*; OTUD3 inh: -3; USP30 inh: -25

How did Cc1cc(OCC(=O)Nc2ccccc2C#N)nc(-c2ccc(F)cc2)n1 do in these assays?
USP28 block: -6; USP17 block: 36*; OTUD3 inh: -16; USP30 inh: -25

How did Cc1ccc(NC(=O)c2cc(C3CC3)nc3c2cnn3C(C)C)c(C)c1 do in these assays?
USP28 block: -8; USP17 block: -12; OTUD3 inh: -3; USP30 inh: -39

How did CCCCCn1c(Sc2ccc(C)cc2)nc2c1c(=O)[nH]c(=O)n2C do in these assays?
USP28 block: 18; USP17 block: 34*; OTUD3 inh: 18; USP30 inh: 53*

How did O=C(Cc1ccccc1O)N1CCc2nc3ccccc3c(=O)n2CC1 do in these assays?
USP28 block: -16; USP17 block: -10; OTUD3 inh: 0; USP30 inh: -11

What do the screens show for `O=C(c1ccc(-c2ccccc2)cc1)N1CCC2(CC1)NCCc1[nH]cnc12`?
USP28 block: -51; USP17 block: -20; OTUD3 inh: -46; USP30 inh: -196

What do the screens show for `COc1cccc(/C=C2\C(=O)N(c3cccc(C)c3)C(=O)c3ccccc32)c1`?
USP28 block: 5; USP17 block: 43*; OTUD3 inh: -5; USP30 inh: -9

How did COc1ccccc1N1CCN(C(=O)c2ccc3c(=O)n(CCc4ccccc4)c(=O)[nH]c3c2)CC1 do in these assays?
USP28 block: 8; USP17 block: 20; OTUD3 inh: 5; USP30 inh: 35*

How did COc1ccc(-n2nnc3c(SCC(=O)Nc4cc(C)on4)ncnc32)cc1 do in these assays?
USP28 block: 0; USP17 block: 57*; OTUD3 inh: -3; USP30 inh: -45

What do the screens show for `Cc1c(C(=O)O)sc2c1C(=O)NS2(=O)=O`?
USP28 block: 3; USP17 block: 0; OTUD3 inh: 5; USP30 inh: 5

How did Cn1cc(CN2C[C@H]3C[C@H](C(=O)Nc4ccc5c(c4)OCO5)[C@@H](C2)O3)cn1 do in these assays?
USP28 block: 0; USP17 block: -2; OTUD3 inh: 0; USP30 inh: 12

What do the screens show for `O=C(COc1ccc(Cl)cc1-n1cnnc1)Nc1cccc(O)c1`?
USP28 block: -43; USP17 block: -46; OTUD3 inh: -27; USP30 inh: -138

Results for COc1cnc(CSc2ncccn2)cc1OCC(=O)Nc1ccccc1F ?
USP28 block: -10; USP17 block: -6; OTUD3 inh: 4; USP30 inh: -296

How did CC1CCCN(S(=O)(=O)c2ccc(-n3cnc(C(=O)N4CCCC4)c3)nc2)C1 (centres undefined) do in these assays?
USP28 block: -2; USP17 block: 29; OTUD3 inh: 4; USP30 inh: 46*
